hcDAF-12 act = activators of H. contortus DAF-12 nuclear receptor | activation, % at 6.8 µM | 370,000 compounds, 1.4% hits | HEK293 hcDAF-12 lit1-tk-luc reporter, luminescence; 0% DMSO, 100% Δ7-dafachronic acid;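 active means activation above the mean of all tested compounds plus 3 SD, cut at about 5.5% in these data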;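 further: 100% = response to 3 µM Δ7-dafachronic acid high control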
hgDAF-12 ag = hgDAF-12 agonism, primary luciferase screen | activation, % at 6.8 µM | 370,000 compounds, 1.8% hits | HEK293 GAL4-hgDAF12 UAS-luciferase reporter, agonist luminescence; normalized to butyrate control;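 active means activation above a cutoff set at the mean of all screened compounds plus 3 SD, cut at about 10% in these data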;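 further: 0% = DMSO wells and 100% = sodium butyrate wells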
ssDAF12 agonist = S. stercoralis DAF-12 activation, primary screen; HEK293 ssDAF-12/GRIP1 lit1-tk-luc reporter, luminescence; % of 3 µM dafachronic acid response; activation, % at 6.8 µM; 370,000 compounds, 1% hits;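 active means activation above the mean over all tested compounds plus 3 SD, cut at about 0.9% in these data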;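 further: 0% = DMSO-only wells and 100% = 3 µM delta7-dafachronic acid wells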
AHR act = activates the human aryl hydrocarbon receptor. P35869. AHR-responsive luciferase reporter cells, luminescence. activation, % at 5 µM. 320,000 compounds, 2.5% hits. AID 2796; in the data active means activation above about 47%;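 further: 0% = vehicle wells and 100% = reference agonist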
DAX1 inh-1 = inhibits human nuclear receptor DAX1 | HEK293 Gal4-DAX1 luciferase reporter, luminescence | inhibition, % at 6.75 µM | 340,000 compounds, 0.99% hits | AID 504766;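 active means inhibition above the mean over all tested compounds plus 3 SD, cut at about 4.2% in these data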;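 further: 0% = DAX1-transfected cells with DMSO and 100% = empty-vector control cells with DMSO; inhibition shows as a rise in luminescence from relieved DAX1 repression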
DAX1 inh-2 = DAX1 (NR0B1) inhibition, primary screen. HEK293T StAR-luciferase reporter, SF-1/DAX-1 repression relief. inhibition, % at 6.8 µM. 370,000 compounds, 1.1% hits. AID 652010;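 active means inhibition above the mean over all tested compounds plus 3 SD, cut at about 3.6% in these data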;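 further: 0% = DAX-1 cells with DMSO and 100% = cells lacking DAX-1 with DMSO; higher inhibition means more luminescence from relief of DAX-1 repression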
* = called active by the depositor; . = no result shown. Rows were chosen to be rich in hits. Some 5.7% of all compounds tested hit in one or more screens of this group.

SMILES	hcDAF-12 act	hgDAF-12 ag	ssDAF12 agonist	AHR act	DAX1 inh-1	DAX1 inh-2
Cc1csc(C(C#N)C(=O)c2cc3ccccc3o2)n1 (configuration not stated)	4	4	-1	27	-1	3.9*
O=C(NCC(=O)N1CCCC(C(F)(F)F)C1)c1ccc2ccccc2c1 (configuration not stated)	0	2	-1	4	2	0
O=C(O)Cn1c2ccccc2c2nc3ccccc3nc21	.	.	.	.	4.9*	.
CCn1c(O)c(N=NC(=O)CNc2ccc(C)cc2)c2ccccc21	-1	0	-2	67*	0	0
CC1CCCC(C)N1C(=O)CSc1nc2ccccc2s1 (configuration not stated)	3	7	0	19	5.0*	1
COc1ccc(N2CCN(C(=O)c3sc4ncn(CC(=O)N5CCCCC5)c(=O)c4c3C)CC2)cc1	-2	1	-2	1	0	-1
CN(C)S(=O)(=O)c1ccc(NC(=O)C2COc3ccccc3O2)cc1 (configuration not stated)	-2	-2	0	7	4.5*	0
Cc1oc2c(c1C(=O)c1ccccc1)C(=O)C(=O)c1ccccc1-2	-1	-4	-2	64*	-1	-5
CCNC(=S)N/N=C/c1ccc(-c2ccccc2)o1	0	7	-2	24	0	2
COc1cc(/C(C#N)=C/c2ccccc2)c([N+](=O)[O-])cc1OC	1	-1	-1	47*	-1	-1
O=c1[nH]c(CSc2nnc3ccccn23)nc2ccccc12	1	-1	-1	15	0	0
Cc1cc(N/N=C/c2c[nH]c3ccccc23)c2ccccc2n1	4	3	0	58*	0	-1
C[C@H]1CN([C@@H](C)CO)C(=O)c2cc(NS(=O)(=O)c3ccc(F)cc3)ccc2O[C@H]1CN(C)S(=O)(=O)c1cn(C)cn1	-1	0	0	-1	2	0
O=C(Nc1ccccc1)Nc1ccc(-n2ccc(C(F)(F)F)n2)cc1	1	9	-1	3	1	1
C=CCNCCOCCOc1ccc(C)cc1[N+](=O)[O-]	1	1	0	0	1	0
CC(C)(C)C1=CC(=O)C(=O)C(C(C)(C)C)=C1	.	.	.	-2	2	.
CCN(CC)C(=O)c1ccc(/C=C/c2c[nH]c3ccccc23)[n+](C)c1	2	2	1.6*	12	0	1
O=C(N/N=C/C=C\c1ccco1)c1cccs1	1	7	1.3*	1	.	0
COc1cc(C(=O)NCCCCc2ccccc2)cc(OC)c1OC	-4	1	-1	5	-1	0
COc1ccc(OCC(=O)N/N=C2\CCCc3ccccc32)cc1	3	-3	1.0*	32	-1	0
Cn1cnnc1Sc1ccc(C(=O)NCCC(c2ccccc2)c2ccccc2)cc1[N+](=O)[O-]	-2	-1	-2	-3	4.3*	-1
CCc1cccc(NC(=O)Cn2ncn3c(cc4ccccc43)c2=O)c1	6.4*	1	0	5	0	-1
CCc1nonc1NC(=O)c1oc2ccc(F)cc2c1C	1	5	-1	61*	0	1
CN(C)c1ccc(/C=C2\SC(N3CCCCC3)=NC2=O)cc1	0	-2	-2	24	4.6*	-1
CCCCN(C(=O)CCN1C(=O)C2CC=CCC2C1=O)c1c(N)n(CCCC)c(=O)[nH]c1=O (configuration not stated)	-1	2	-1	.	4.3*	0
SMILES	hcDAF-12 act	hgDAF-12 ag	ssDAF12 agonist	AHR act	DAX1 inh-1	DAX1 inh-2
COc1ccc(Cc2nc3ccc(S(=O)(=O)N4CCOCC4)cc3[nH]2)cc1	-2	-4	-2	2	-1	0
CCOC(=O)N1CCC(NC(=O)CS(=O)(=O)Cc2nc(-c3ccccc3C)oc2C)CC1	-1	0	-1	-1	-1	-1
Oc1ccc(N=Nc2ccc3c(c2)OCCO3)c(O)c1	0	-6	-2	15	-5	0
O=C(NCCS(=O)(=O)N1CCN(c2ccccc2F)CC1)C1CC(=O)N(c2ccccc2)C1 (configuration not stated)	-2	1	-1	1	0	0
CN1C(=O)/C(=C2\SC(N)=NC2=O)c2ccccc21	1	-1	-1	73*	-1	0
O=C(NCc1ccc(Cl)cc1)c1ccncc1	-1	1	0	3	-1	0
Cc1c(C(=O)N2CCc3ccccc32)oc2c1C(=O)CC(C)(C)C2	4	8	1	.	3	4.0*

Bioassay records: PubChem, The Scripps Research Institute Molecular Screening Center
